The record followed here is PubChem BioAssay (EPA / NIEHS).

Inconclusive results are not listed. The source made the active and inactive calls. The calls were made as follows, unless noted: active = hit-call score of the fitted dose curve at least 0.9, where 1 is the maximum; inactive = score below 0.9.

For assay [1], the target named is human Retinoid X Receptor beta (RXRb), RXRB (gene 6257) (UniProt P28702). As to the kind of experiment: ATG_RXRb_TRANS: Attagene TRANS-FACTORIAL HepG2 Assay for human Retinoid X Receptor beta (RXRb) (AID 2283013; active = hit-call score of the fitted dose curve at least 0.9, where 1 is the maximum). The procedure, abridged: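 Readout is reporter transcript induction after 24 h dosing. It is measured by RT-PCR of total RNA followed by fluorescent capillary electrophoresis. HepG2 liver cells carry transfected multiple reporter units driven by an exogenous RXRb-Gal4 fusion; activity is relative to DMSO.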

In assay [2] the target is human Thyroid Receptor alpha (THRa1), THRA (gene 7067) (UniProt P10827). As to the kind of experiment: ATG_THRa1_TRANS: Attagene TRANS-FACTORIAL HepG2 Assay for human Thyroid Receptor alpha (THRa1) (AID 2283014; active = hit-call score of the fitted dose curve at least 0.9, where 1 is the maximum). The method in brief:
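Measured here is mRNA from a GAL4-UAS reporter in transfected HepG2 cells carrying a Gal4-fused receptor, 24 h post-dose. DMSO served as negative control and baseline.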

Read-out in assay [3]: E-selectin (Homo sapiens) (UniProt P16581)
As to the kind of experiment: BSK_3C_Eselectin: BioMAP Diversity Plus: 3C Assay for Eselectin Biomarker Activity (AID 2283015).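 As to outcome: cell surface E-selectin protein quantified by ELISA 24 h after dosing.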 As to conditions: primary human endothelial cells (HUVEC); actives raise or lower the signal. The method in brief:
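Endpoint derived by bidirectional fitting against DMSO vehicle; signal is ELISA-detected E-selectin from primary HUVEC at 24 h post-dosing, with parallel SRB staining (0.1% SRB, 560 nm) flagging cytotoxicity.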

Read-out in assay [4]: Interleukin-1 alpha (IL1a), IL1A (gene 3552)
As to the kind of experiment: BSK_BE3C_IL1a: BioMAP Diversity Plus: BE3C Assay for Interleukin-1 alpha (IL1a) Biomarker Activity (AID 2283016). As to conditions: primary human bronchial epithelial cells; actives raise or lower the signal. The procedure, abridged:
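IL-1a measured by ELISA after 24 h treatment of human primary bronchial epithelial cells, with gain or loss of signal fitted versus DMSO. Parallel cultures stained with SRB gauge overt cytotoxicity.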

Read-out in assay [5]: Monocyte Chemoattractant Protein-1 (MCP1), CCL2 (gene 6347)
As to the kind of experiment: BSK_3C_MCP1: BioMAP Diversity Plus: 3C Assay for Monocyte Chemoattractant Protein-1 (MCP1) Biomarker Activity (AID 2283017). As to conditions: primary human endothelial cells (HUVEC); actives raise or lower the signal. The method in brief:
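Using human vascular primary endothelium, researchers measured MCP-1 by ELISA 24 h after treatment, with DMSO serving as negative control for bidirectional fitting.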

Read-out in assay [6]: Monocyte Chemoattractant Protein-1 (MCP1), CCL2 (gene 6347)
Put plainly: BSK_4H_MCP1: BioMAP Diversity Plus: 4H Assay for Monocyte Chemoattractant Protein-1 (MCP1) Biomarker Activity (AID 2283018). As to conditions: primary human endothelial cells (HUVEC); actives raise or lower the signal. The procedure, abridged: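 ELISA of MCP-1 (CCL2) 24 h after chemical dosing of HUVEC in the BioMAP 4H system. Gain or loss versus DMSO fitted; parallel SRB staining (560 nm) tracked overt cytotoxicity.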

Read-out in assay [7]: Human Leukocyte Antigen - DR isotype (HLADR), HLA-DRA (gene 3122)
As to the kind of experiment: BSK_3C_HLADR: BioMAP Diversity Plus: 3C Assay for Human Leukocyte Antigen - DR isotype (HLADR) Biomarker Activity (AID 2283019). As to conditions: primary human endothelial cells (HUVEC); actives raise or lower the signal. The procedure, abridged:
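Compound added to primary HUVEC cultures, 24 h incubation, then HLA-DR determined by ELISA; endpoint derived by bidirectional fitting relative to DMSO negative control.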

Read-out in assay [8]: Interleukin-8 (IL8), CXCL8 (gene 3576)
Put plainly: BSK_3C_IL8: BioMAP Diversity Plus: 3C Assay for Interleukin-8 (IL8) Biomarker Activity (AID 2283020). As to conditions: primary human endothelial cells (HUVEC); actives raise or lower the signal. The procedure, abridged: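 IL-8 was measured by ELISA in HUVEC cultures 24 h after chemical dosing, with gain or loss of signal fitted relative to DMSO. Parallel SRB total-protein staining tracked overt cytotoxicity.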

Read-out in assay [9]: Monokine induced gamma interferon (MIG), CXCL9 (gene 4283)
As to the kind of experiment: BSK_3C_MIG: BioMAP Diversity Plus: 3C Assay for Monokine induced gamma interferon (MIG) Biomarker Activity (AID 2283021).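 As to AC50: MIG protein level measured by immunoassay in the treated endothelial cultures.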 As to conditions: primary human endothelial cells (HUVEC); actives raise or lower the signal. The method in brief:
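ELISA measurement of MIG in human umbilical vein endothelial cells 24 h after treatment. Cytotoxicity tracked by SRB staining in parallel cultures; gain or loss of signal fitted relative to DMSO.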

Assay [10] concerns the target human Vitamin D Receptor (VDR), VDR (gene 7421) (UniProt P11473). As to the kind of experiment: ATG_VDR_TRANS: Attagene TRANS-FACTORIAL HepG2 Assay for human Vitamin D Receptor (VDR) (AID 2283022; active = hit-call score of the fitted dose curve at least 0.9, where 1 is the maximum). The procedure, abridged:
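Multiplexed TRANS reporter in HepG2; 24 h treatment; reporter mRNA by RT-PCR plus capillary electrophoresis; upregulation scored relative to DMSO.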

A short description of assay [11]: BSK_3C_SRB: Viability Assessment in the BioMAP Diversity Plus: 3C Assay (AID 2283023).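 Also: cells read 24 h after compound dosing; fitted both ways against DMSO so a hit may be signal rise or drop.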 The conditions noted are these: primary human endothelial cells (HUVEC). The method in brief:
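Overt cytotoxicity is gauged in parallel confluent HUVEC cultures by SRB total-protein staining at the time of biomarker measurement, 24 h after dosing. Gain or loss of signal is fitted versus DMSO.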

Read-out in assay [12]: Matrix Metallopeptidase 1 (MMP1), MMP1 (gene 4312)
Put plainly: BSK_BE3C_MMP1: BioMAP Diversity Plus: BE3C Assay for Matrix Metallopeptidase 1 (MMP1) Biomarker Activity (AID 2283024). As to conditions: primary human bronchial epithelial cells; actives raise or lower the signal. The procedure, abridged:
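ELISA measurement of MMP-1 after 24 h compound exposure of primary human bronchial epithelial cells. Changes in either direction fitted relative to DMSO; parallel SRB staining checked overt cytotoxicity.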

The nature of assay [13]: BSK_3C_Vis: BioMAP Diversity Plus: 3C Assay for Morphology Visualization (AID 2283025).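 Also: fitted both ways so gain or loss versus DMSO counts.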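 As to AC50: light microscopy image of cell morphology used as background control.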 The conditions noted are these: primary human endothelial cells (HUVEC). The procedure, abridged: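 Light-microscopy visualization of HUVEC cultures at 24 h post-treatment, with DMSO as baseline for bidirectional fitting.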
Read-out in assay [14]: Pselectin, SELP (gene 6403)
Put plainly: BSK_4H_Pselectin: BioMAP Diversity Plus: 4H Assay for Pselectin Biomarker Activity (AID 2283026). As to conditions: primary human endothelial cells (HUVEC); actives raise or lower the signal. The method in brief:
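ELISA of surface P-selectin on HUVEC, 24 h after dosing, with parallel SRB staining (0.1% after 10% TCA fixation, 560 nm) for overt cytotoxicity. Activity fitted in both directions relative to DMSO.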

Assay [15] in a line: BSK_4H_SRB: Viability Assessment in the BioMAP Diversity Plus: 4H Assay (AID 2283027).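 Also: cells exposed to compound for 24 h before staining.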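 As to AC50: curves fitted both ways versus DMSO so AC50 may be loss or gain.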 As to conditions: primary human endothelial cells (HUVEC). The method in brief:
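HUVEC, 24 h post-dose; 10% TCA fix, 0.1% SRB stain, A560 nm. Total protein = overt cytotoxicity, parallel to biomarker read. Bidirectional fit vs DMSO baseline.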

A short description of assay [16]: BSK_BE3C_SRB: Viability Assessment in the BioMAP Diversity Plus: BE3C Assay (AID 2283028).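 As to AC50: fitted both ways so AC50 may mark signal gain or loss versus DMSO.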 The conditions noted are these: primary human bronchial epithelial cells. The method in brief:
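SRB total-protein staining (0.1%, after TCA fixation) of chemically dosed human bronchial epithelial primary cells at 24 h; DMSO serves as the negative control for bidirectional curve fitting.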

Read-out in assay [17]: Urokinase-type plasminogen activator receptor (uPAR), PLAUR (gene 5329)
Put plainly: BSK_4H_uPAR: BioMAP Diversity Plus: 4H Assay for Urokinase-type plasminogen activator receptor (uPAR) Biomarker Activity (AID 2283030). As to conditions: primary human endothelial cells (HUVEC); actives raise or lower the signal. The procedure, abridged: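 Endpoint derived via bidirectional curve fitting against DMSO baseline; readout was ELISA detection of uPAR on umbilical vein endothelial cells at 24 h post-treatment, with SRB-stained parallel cultures assessing cytotoxicity.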

Read-out in assay [18]: Vascular endothelial growth factor receptor 2 (Homo sapiens) (UniProt P35968)
Put plainly: BSK_4H_VEGFRII: BioMAP Diversity Plus: 4H Assay for Vascular endothelial growth factor receptor 2 (VEGFR2) Biomarker Activity (AID 2283031). As to conditions: primary human endothelial cells (HUVEC); actives raise or lower the signal. The procedure, abridged:
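In this multiplexed HUVEC system, biomarker ELISA was performed after 24 h chemical exposure. Parallel SRB staining (TCA fixation, 560 nm) tracked cytotoxicity; DMSO served as baseline.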

Read-out in assay [19]: Human Leukocyte Antigen - DR isotype (HLADR), HLA-DRA (gene 3122)
Put plainly: BSK_BE3C_HLADR: BioMAP Diversity Plus: BE3C Assay for Human Leukocyte Antigen - DR isotype (HLADR) Biomarker Activity (AID 2283032). As to conditions: primary human bronchial epithelial cells; actives raise or lower the signal. The procedure, abridged: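 Cell-surface HLA-DR ELISA readout at 24 h after dosing in the BE3C primary human lung bronchial epithelial system; gain or loss of signal against DMSO, with parallel sulforhodamine B staining of total protein for overt cytotoxicity.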

Chain of human Thyroid Receptor alpha (THRa1), THRA (gene 7067) (P10827 whole entry, looked up, the tested form may be a part): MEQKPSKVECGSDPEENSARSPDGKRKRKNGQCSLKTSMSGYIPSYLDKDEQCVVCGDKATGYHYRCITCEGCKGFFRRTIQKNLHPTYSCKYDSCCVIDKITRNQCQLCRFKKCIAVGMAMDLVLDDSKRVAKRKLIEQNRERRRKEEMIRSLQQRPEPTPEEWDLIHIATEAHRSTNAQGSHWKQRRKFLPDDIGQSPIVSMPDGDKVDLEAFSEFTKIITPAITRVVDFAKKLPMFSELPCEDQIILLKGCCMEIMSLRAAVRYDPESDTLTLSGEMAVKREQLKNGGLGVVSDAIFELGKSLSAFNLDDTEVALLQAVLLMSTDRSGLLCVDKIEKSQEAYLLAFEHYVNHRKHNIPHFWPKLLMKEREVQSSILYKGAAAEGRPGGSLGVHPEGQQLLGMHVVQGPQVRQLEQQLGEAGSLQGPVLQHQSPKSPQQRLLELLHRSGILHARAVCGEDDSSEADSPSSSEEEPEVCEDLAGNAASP
Chain of E-selectin (Homo sapiens) (P16581 whole entry, looked up): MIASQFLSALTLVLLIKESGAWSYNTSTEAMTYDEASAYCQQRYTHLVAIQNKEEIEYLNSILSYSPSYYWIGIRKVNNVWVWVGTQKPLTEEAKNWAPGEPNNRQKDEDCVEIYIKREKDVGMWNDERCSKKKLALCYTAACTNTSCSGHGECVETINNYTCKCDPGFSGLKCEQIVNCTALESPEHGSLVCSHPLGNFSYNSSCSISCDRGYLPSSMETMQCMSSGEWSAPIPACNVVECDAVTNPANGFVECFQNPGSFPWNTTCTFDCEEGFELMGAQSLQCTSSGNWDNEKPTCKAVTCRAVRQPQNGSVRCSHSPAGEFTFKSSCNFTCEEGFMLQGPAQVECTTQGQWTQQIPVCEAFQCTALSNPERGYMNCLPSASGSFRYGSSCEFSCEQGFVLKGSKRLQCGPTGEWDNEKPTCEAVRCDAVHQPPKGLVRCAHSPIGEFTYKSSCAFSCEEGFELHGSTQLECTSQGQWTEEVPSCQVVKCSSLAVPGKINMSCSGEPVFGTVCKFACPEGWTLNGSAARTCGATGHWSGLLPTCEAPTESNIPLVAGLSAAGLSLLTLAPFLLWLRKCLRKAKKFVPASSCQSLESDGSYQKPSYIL
Chain of human Retinoid X Receptor beta (RXRb), RXRB (gene 6257) (P28702 whole entry, looked up, the tested form may be a part): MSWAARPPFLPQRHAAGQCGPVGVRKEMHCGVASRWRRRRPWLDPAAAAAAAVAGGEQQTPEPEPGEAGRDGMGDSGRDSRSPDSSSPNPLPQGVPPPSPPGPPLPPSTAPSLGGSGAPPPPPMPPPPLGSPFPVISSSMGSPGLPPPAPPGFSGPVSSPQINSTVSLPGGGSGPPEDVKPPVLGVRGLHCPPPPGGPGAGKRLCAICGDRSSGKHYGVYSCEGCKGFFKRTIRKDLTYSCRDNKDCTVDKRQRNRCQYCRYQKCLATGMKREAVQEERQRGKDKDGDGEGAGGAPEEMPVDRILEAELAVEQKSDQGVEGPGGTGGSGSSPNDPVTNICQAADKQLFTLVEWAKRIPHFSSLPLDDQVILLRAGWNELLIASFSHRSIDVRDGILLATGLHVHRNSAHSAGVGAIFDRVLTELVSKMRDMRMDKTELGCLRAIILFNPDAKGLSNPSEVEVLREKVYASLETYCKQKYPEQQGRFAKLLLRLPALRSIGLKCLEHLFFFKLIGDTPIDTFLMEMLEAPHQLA
Chain of human Vitamin D Receptor (VDR), VDR (gene 7421) (P11473 whole entry, looked up): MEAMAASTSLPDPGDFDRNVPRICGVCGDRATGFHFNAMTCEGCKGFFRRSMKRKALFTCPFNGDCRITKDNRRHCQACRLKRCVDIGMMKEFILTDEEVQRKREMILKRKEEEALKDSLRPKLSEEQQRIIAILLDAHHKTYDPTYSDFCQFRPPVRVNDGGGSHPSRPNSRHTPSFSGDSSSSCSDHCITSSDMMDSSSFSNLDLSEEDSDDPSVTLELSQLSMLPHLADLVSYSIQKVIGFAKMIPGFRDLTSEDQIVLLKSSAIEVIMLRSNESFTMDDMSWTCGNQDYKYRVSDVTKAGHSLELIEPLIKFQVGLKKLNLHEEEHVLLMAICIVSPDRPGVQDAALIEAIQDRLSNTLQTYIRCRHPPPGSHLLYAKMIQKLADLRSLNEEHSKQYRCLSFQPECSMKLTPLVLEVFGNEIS

In the case of `O=C(O)C(Cl)(Cl)Cl`, the outcome in [1], in assay [2], in [3], in assay [4], in [5] and in [6] was inactive. Besides, the outcome in assay [7], in assay [8], in [9], in assay [10], in assay [11] and in assay [12] was inactive. Also, the outcome in [13], in assay [14], in assay [15], in assay [16], in assay [17] and in [18] was inactive. Also, the result in assay [19] was inactive.
With `N#CCc1ccc(Cl)cc1`, the outcome in [1], in assay [2] and in assay [10] was inactive.
Regarding `O=Cc1cccc(Oc2ccccc2)c1`, the compound was called inactive in assay [1], in assay [2], in assay [3], in assay [4], in assay [5] and in assay [6]. The result in assay [7], in assay [8], in [9], in assay [10], in assay [11] and in [12] was inactive. For the same compound, the result in assay [13], in [14], in assay [15], in [16], in assay [17] and in assay [18] was inactive. Further, the result in assay [19] was inactive.
In the case of `CCOP(=S)(OCC)Oc1ccc(S(C)=O)cc1` (configuration not stated), the outcome in [1], in [2], in [3], in assay [4], in assay [5] and in [6] was inactive. The result in [7], in assay [8], in assay [9], in assay [11], in assay [12] and in assay [13] was inactive. Further, the outcome in assay [14], in assay [15], in assay [16], in assay [17], in assay [18] and in assay [19] was inactive.
With `Nc1cccc(Cl)c1`, the call in assay [1], in assay [2] and in assay [10] was inactive.
As a reminder, the AC50 is the concentration at which the activity in the assay is half-maximal. Regarding `C=C(C)C(=O)[O][Sn]([CH2]CCC)([CH2]CCC)[CH2]CCC`, the half-maximal activity concentration (AC50) is 0.0323 µM (active) in [1]; 0.148 µM (active) in assay [3]; 0.148 µM (active) in assay [4]; 0.46 µM (active) in assay [5]; 0.663 µM (active) in assay [6]; 0.233 µM (active) in assay [7]. Moreover, the AC50 was 0.148 µM (active) in assay [8]; 0.148 µM (active) in [9]; 0.148 µM (active) in assay [11]; 0.148 µM (active) in assay [12]; 0.468 µM (active) in [13]; 0.148 µM (active) in [14]. Further, the concentration at half-maximal activity (AC50) in assay [15], in [16], in assay [17] and in assay [19] was 0.148 µM (active) throughout. Further, the outcome in [2] and in assay [10] was inactive.
`CCC(C)(C)c1ccc(O)c(C(C)(C)CC)c1`: the half-maximal activity concentration (AC50) in [1] is 9.09 µM (active); in assay [2], 45.8 µM (active); in assay [3] it was 10.4 µM (active); in [4] it was 32.5 µM (active); in [5] it was 9.92 µM (active); in assay [6], 11.1 µM (active). Besides, the half-maximal activity concentration (AC50) in assay [7] is 7.84 µM (active); in assay [8], 8.88 µM (active); in [9], 13.3 µM (active); in [10], 55 µM (active); in assay [11], 7.65 µM (active); in [12], 34.8 µM (active). In addition, the AC50 in [13] is 6.71 µM (active); in [14] it was 7.72 µM (active); in assay [15], 11.7 µM (active); in [16], 28.8 µM (active); in assay [17], 11.4 µM (active); in assay [19], 25.2 µM (active). The result in assay [18] was inactive.
Take `CC(=[OH+])/C=C(/C)[O-].CC(=[OH+])/C=C(/C)[O-].CC(=[OH+])/C=C(/C)[O-].[Al]`: the compound was called inactive in assay [1], in assay [2] and in [10].
